# Assay results from the supplement of paper PMC8728848.
# The full list was thinned out, with the strongest signals kept by preference.
# Key:
# Experiment in all cases: glycan array binding signal (z-score within array); higher = stronger binding
# Details in all cases: glycan notation: IUPAC condensed, linker removed
# [1] = biological target: Neu5Ac(a2-3)Gal(b1-3)]Neu5Ac(a2-3)Gal(b1-4)]GlcNAc
# Method in brief: (§1)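 Glycan array binding is given as a within-array Z-score, which can be read as non-binding when negative. The arrays, 3228 of them, came from the Consortium for Functional Glycomics database and were retained only where the protein sequence was available. Z-scores were averaged across arrays of the same protein sequence at different concentrations or buffers and across linkers.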
# Neu5Ac(a2-3)Gal(b1-4)Glc = biological target: Neu5Ac(a2-3)Gal(b1-4)Glc
# Method in brief: as §1
# [2] = biological target: Neu5Ac(a2-3)Gal(b1-4)GlcNAc(b1-3)Gal(b1-4)GlcNAc(b1-3)[Neu5Ac(a2-3)Gal(b1-4)GlcNAc(b1-3)Gal(b1-4)GlcNAc(b1-6)]GalNAc
# Method in brief: as §1
# [3] = biological target: Neu5Ac(a2-3)Gal(b1-4)GlcNAc6S
# Method in brief: as §1
# [4] = biological target: Neu5Ac(a2-3)Gal(b1-4)[Fuc(a1-3)]GlcNAc
# Method in brief: as §1
# [5] = biological target: Neu5Ac(a2-3)Gal(b1-4)[Fuc(a1-3)]GlcNAc(b1-2)Man
# Method in brief: as §1
# [6] = biological target: Neu5Ac(a2-3)Gal(b1-4)[Fuc(a1-3)]GlcNAc6S
# Method in brief: as §1
# [7] = biological target: Neu5Ac(a2-6)Gal(b1-4)GlcNAc(b1-3)Gal(b1-4)GlcNAc(b1-3)Gal(b1-4)GlcNAc(b1-2)Man(a1-3)[Neu5Ac(a2-6)Gal(b1-4)GlcNAc(b1-3)Gal(b1-4)GlcNAc(b1-3)Gal(b1-4)GlcNAc(b1-2)Man(a1-6)]GalNAc
# Method in brief: as §1
# [8] = biological target: Neu5Ac(a2-6)Gal(b1-4)GlcNAc6S
# Method in brief: as §1
# [9] = biological target: Neu5Ac(a2-8)Neu5Ac(a2-3)Gal(b1-4)GlcNAc
# Method in brief: as §1
# [10] = biological target: Neu5Ac(a2-8)Neu5Ac(a2-3)[Gal(b1-3)GalNAc(b1-4)]Gal(b1-4)Glc
# Method in brief: as §1
# [11] = biological target: Neu5Gc(a2-3)Gal(b1-3)GlcNAc
# Method in brief: as §1
# [12] = biological target: Neu5Gc(a2-3)Gal(b1-4)[Fuc(a1-3)]GlcNAc
# Method in brief: as §1
# [13] = biological target: Neu5Gc(a2-8)Neu5Gc(a2-3)Gal(b1-4)GlcNAc(b1-3)Gal(b1-4)GlcNAc
# Method in brief: as §1
binder,measurement,setting,value
"Siglec-9 (Homo sapiens), Q9Y336 (protein) MLLLLLPLLWGRERAEGQTSKLLTMQSSVTVQEGLCVHVPCSFSYPSHGWIYPGPVVHGYWFREGANTDQDAPVATNNPARAVWEETRDRFHLLGDPHTKNCTLSIRDARRSDAGRYFFRMEKGSIKWNYKHHRLSVNVTALTHRPNILIPGTLESGCPQNLTCSVPWACEQGTPPMISWIGTSVSPLDPSTTRSSVLTLIPQPQDHGTSLTCQVTFPGASVTTNKTVHLNVSYPPQNLTMTVFQGDGTVSTVLGNGSSLSLPEGQSLRLVCAVDAVDSNPPARLSLSWRGLTLCPSQPSNPGVLELPWVHLRDAAEFTCRAQNPLGSQQVYLNVSLQSKATSGVTQGVVGGAGATALVFLSFCVIFVVVRSCRKKSARPAAGVGDTGIEDANAVRGSASQGPLTEPWAEDSPPDQPPPASARSSVGEGELQYASLSFQMVKPWDSRGQEATDTEYSEIKIHR",glycan array binding signal (z-score),[1],1.76
same,glycan array binding signal (z-score),Neu5Ac(a2-3)Gal(b1-4)Glc,1.09
same,glycan array binding signal (z-score),[2],-0.187
same,glycan array binding signal (z-score),[3],2.21
same,glycan array binding signal (z-score),[4],1.14
same,glycan array binding signal (z-score),[5],14.8
same,glycan array binding signal (z-score),[6],16.8
same,glycan array binding signal (z-score),[7],0.878
same,glycan array binding signal (z-score),[8],1.58
same,glycan array binding signal (z-score),[9],-0.259
same,glycan array binding signal (z-score),[10],-0.214
same,glycan array binding signal (z-score),[11],-0.028
same,glycan array binding signal (z-score),[12],0.005
same,glycan array binding signal (z-score),[13],-0.178
